# ANO1 block – TMEM16A chloride channel inhibitors, primary screen, cell-based, HTS. Anoctamin-1 (Mus musculus), Q8BHY3. HEK293 TMEM16A/YFP iodide influx fluorescence, ionomycin. hit rate 1.2% among 310,000. normalized B-score (activity score, 25-100; higher = stronger inhibition) at 10 µM;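 active = ratio plate-corrected score three or more library SD toward inhibition, starting fluorescence score within five deviations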;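 note: score derived from kinetic fluorescence span divided by baseline fluorescence per well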
# PHOSPHO1 inh – PubChem AID 1565; inhibition, % at 13.3 µM; Phosphoethanolamine/phosphocholine phosphatase (Homo sapiens), Q8TCT1; hit rate 1.1% among 290,000; recombinant PHOSPHO1, absorbance phosphatase assay; in the data active = inhibition above about 60%
# CHT PAM – CHT positive allosteric modulators, primary screen, cell-based, membrane potential dye, choline EC20 | CHT-expressing cells; stronger effect = higher value; LV-AA mutant CHT in HEK293 cells | hit rate 0.49% among 310,000 | B-score at 10 µM | High affinity choline transporter 1 (Homo sapiens), Q9GZV3;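 active = initial fluorescence not abnormally high and integrated response B-score, plate-corrected, over 3 SD above library mean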
# TMEM16A act – TMEM16A chloride channel activators or potentiators, primary screen, cell-based, HTS | Anoctamin-1 (Mus musculus), Q8BHY3 | HEK293 TMEM16A/YFP-H148Q/I152L, iodide quench fluorescence; stronger effect = lower value | B-score at 10 µM | hit rate 0.3% among 340,000;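 active = fluorescence-ratio B-score plate-corrected deviation score at least 3 library SD below zero, with starting fluorescence score within 5 deviations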;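 note: channel opened by trigger with iodide after compound preincubation; score built on the fluorescence ratio of max minus min over baseline; more negative score means more quench and so TMEM16A activation or potentiation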
# HDAC3 inh – HDAC3 deacetylase inhibitors, primary screen, biochemical, fluorescence, cell-free homogeneous. hit rate 0.15% among 320,000. inhibition, % at 8.3 µM. recombinant HDAC3, fluorogenic peptide/trypsin coupled. AID 2718, 2010; in the data active = inhibition above about 26%, passing the limit was not always enough; inconclusive = no clear call, values can overlap the other calls
# Target sequence (O15379 whole entry, looked up): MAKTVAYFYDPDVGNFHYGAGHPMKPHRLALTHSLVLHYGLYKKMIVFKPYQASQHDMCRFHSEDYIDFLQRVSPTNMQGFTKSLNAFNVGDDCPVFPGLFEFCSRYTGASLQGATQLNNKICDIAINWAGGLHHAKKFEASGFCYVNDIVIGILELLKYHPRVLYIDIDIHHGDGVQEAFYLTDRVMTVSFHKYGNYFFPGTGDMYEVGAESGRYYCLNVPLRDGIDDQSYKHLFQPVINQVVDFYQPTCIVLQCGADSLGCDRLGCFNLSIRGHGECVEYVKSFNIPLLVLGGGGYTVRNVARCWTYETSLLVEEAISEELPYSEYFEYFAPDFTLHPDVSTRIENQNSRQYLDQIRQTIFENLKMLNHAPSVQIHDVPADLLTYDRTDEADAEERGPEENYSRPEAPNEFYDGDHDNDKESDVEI
# CHT inh – inhibitors of human choline transporter CHT | hit rate 0.86% among 310,000 | CHT-expressing cells, membrane potential dye, choline response; stronger effect = lower value | B-score at 10 µM | AID 488975, 2010;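 active = B-score over 3 SD under the library average, and starting fluorescence ratio not unusually high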;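 note: choline stimulus applied at its EC90 after an EC20 pre-addition; B-score computed on integrated fluorescence ratio after choline addition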
# The depositor's hits bear a star; i = inactive; ? = inconclusive; . = no result shown. In the library only some 3.2% were active in any assay of this set; here they are far more common.
SMILES,ANO1 block,PHOSPHO1 inh,CHT PAM,TMEM16A act,HDAC3 inh,CHT inh
CCOC(=O)c1c(NC(=O)c2ccc(C)cc2)sc2c1CC(C)(C)OC2,25*,34,i,i,2,i
COc1ccc(/C=C2\SC(N)=NC2=O)cc1Br,i,20,i,i,5,i
COC(=O)C(C)(C)ONC(=O)Nc1ccc([N+](=O)[O-])cc1,i,61*,i,i,0,i
CN(c1ccc(C(=O)Nc2cccnc2)cc1)S(=O)(=O)c1ccccc1,i,-36,i,-5*,1,i
O=C(Cn1cccn1)N1CCCC(N2CCN(c3cccc(C(F)(F)F)c3)CC2)C1 (stereo not drawn),.,.,.,i,.,.
O=C(O)c1ccc(NC(=S)NC(=O)c2cccnc2)cc1,i,24,i,i,-2,i
CC(=O)/C(C#N)=C1\NC(=O)C(Cc2ccc(C)c(C)c2)S1 (stereo not drawn),25*,21,i,i,1,i
COc1ccc(NC(=O)c2cc3c(CO)cnc(C)c3oc2=Nc2cc(OC)cc(OC)c2)cc1,i,34,i,i,-3,i
CN(Cc1nc2ccccc2[nH]1)C(=O)C1CCC(=O)N(C2CCCC2)C1 (stereo not drawn),i,58,i,i,1,i
Cc1cc(NC(=O)c2cc(-c3ccco3)on2)n(-c2ccccc2)n1,i,-7,i,i,0,i
Cc1ccc(S(=O)(=O)N2CCN(C(=O)CCOc3cc(C)ccc3C)CC2)cc1,.,.,.,-44*,2,.
CCc1cc(-c2n[nH]c(=S)n2-c2ccccc2C)cs1,i,86*,i,i,9,i
Cc1ccc(OCC(=O)NNC(=S)NC(=O)c2ccc(Br)o2)c(C)c1,25*,-8,i,i,-1,i
Cc1cc(C)cc(COc2ccc3c(C)c(CC(=O)O)c(=O)oc3c2C)c1,i,18,i,i,-22,i
CCSc1nnc(NC(=O)C2Cc3ccccc3CN2C(=O)c2ccco2)s1 (stereo not drawn),i,61*,i,i,2,i
O=C(NCCN1CCOCC1)c1sc2ccccc2c1Cl,i,28,i,i,-6,i
Cc1ccc(C)c(C(=O)CSc2n[nH]c(-c3ccncc3)n2)c1,i,64*,i,i,2,i
CC1(C)CC(=O)C(Sc2nnc(-c3ccc(O)cc3)n2CC2CCCO2)C(=O)C1 (stereo not drawn),i,85*,i,i,12,i
Cc1ccc(-c2nnn(CC(=O)N(CCO)C(C(=O)NC3CCCCC3)c3ccncc3)n2)o1 (stereo not drawn),i,6,i,i,2,i
Cc1ccc(C2=NC(=O)/C(=C/c3cc(O)c(O)c(Br)c3)S2)cc1,.,-23,.,-6*,.,.
COc1ccc(-c2nn(-c3ccccc3)cc2/C=N/NC(=O)c2ccc(Br)o2)cc1,100*,25,i,i,10,i
CC(C)COc1ccc(C(=O)NNC(=O)c2ccc(=O)[nH]c2)cc1,.,.,.,i,-5,.
CN1CCN(C(=O)CN2C(=O)CC(C)(C)S(=O)(=O)c3ccccc32)CC1,i,10,i,i,7,i
COc1ccccc1CNC(=O)c1cc(S(=O)(=O)N2CCN(c3ccccc3)CC2)ccc1Cl,.,.,.,i,.,.
COc1ccc(-c2ccc3c(N)c(C(=O)NC(C)C)sc3n2)cc1OC,i,2,i,i,10,i
CCC(=O)NC(NC(=S)Nc1cccc2cccnc12)C(Cl)(Cl)Cl (stereo not drawn),i,-4,i,i,-4,i
C=CCn1c(-c2cccc(Cl)c2)n[nH]c1=S,i,98*,i,i,-16,i

# Bioassay records from PubChem.
